Measurements taken from PubChem BioAssay (NCI).
This is part of a sample that, as a whole, favours compounds with a hit. Of some 83,000 tested, about 20% had one in any assay.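 Growth was measured after 48 h exposure to one concentration of compound in 96-well plates. Values under 10 count as active.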 A number with no mark means an inactive call. Active and inactive are the calls of the source. *1 amine or outer side, *2 acyl side, *3 side chain or, on linkers, in order; H or OH if unused. Where a SMILES comes first, the peptide text is derived from it. Bridges are numbered along the chain shown (N, C = ends). Roman numbers before positions name the chains, in order. [ ]: non-standard residue; d: D form. ξ: configuration not given here. Actinocin(1to9) = Cc1c2oc3c(C)ccc(C(=O)[*:2])c3nc-2c(C(=O)[*:1])c(N)c1=O; NMeV = CN[CH](C(=O)O)C(C)C; ξD = NC(CC(=O)O)C(=O)O; Sar = CNCC(=O)O

Each molecule was assayed on NCI-H23 lung (assay: NCI-60 one-dose screen, 48 h (100 = growth as untreated, 0 = no growth, -100 = all killed)). Conditions: 10 µM unless noted.
In the case of CCC(C)C1NC(=O)C(NC(=O)c2c3nc4c(C(=O)NC5C(=O)NC(C(C)CC)C(=O)N6CCCC6C(=O)N(C)CC(=O)N(C)C(C(C)C)C(=O)OC5C)ccc(C)c4oc-3c(C)c(=O)c2N)C(C)OC(=O)C(C(C)C)N(C)C(=O)CN(C)C(=O)C2CCCN2C1=O (centres undefined) (I: TIP[Sar][NMeV] / II: TIP[Sar][NMeV]; ester I:1-I:C, II:1-II:C; linker I:N-II:N via Actinocin(1to9); configuration not given here), the growth is reported as -51.1% (active). O=C(c1ccccc1)N(CCCl)C(=O)N(CCCl)C(=O)c1ccccc1 showed a growth of 93.7%. OC(CSc1ccccc1)CN1CCN(c2ccc(Cl)cc2)CC1 (centres undefined) was tested, and the growth was 107%. Work on CCCOS(=O)(=O)c1ccccc1 yielded a growth of 101%. Molecule O=C(c1ccccc1)C(Br)[N+](=O)[O-] (centres undefined) has a growth of 99.8%. With CCCCCCCCC(=O)OCCCC(CCC(CCC1CCCO1)OC(=O)CCCCCCCC)OC(=O)CCCCCCCC (centres undefined) the growth was 104%. O=C(CCl)N(c1ccccc1)c1ccccc1 was tested, and the growth was 98.1%. With NC(=S)N/N=C/c1ncccc1O the growth was -6.55% (active). For COc1c(C)c2c(c(O)c1C/C=C(\C)CCC(=O)O)C(=O)OC2, the growth was 33.9%. Work on CC1=CC(=O)C=CC1(C)C(Cl)(Cl)Cl (centres undefined) yielded a growth of 100%. O=C1c2ccccc2C(=O)c2c(O)c(Cl)cc(O)c21 showed a growth of 96.6%. Cc1oc2c(C)c3oc(=O)cc(C)c3cc2c1CCl showed a growth of 84.9%. In the case of Oc1c(C(Nc2ccccc2)c2ccccc2)ccc2cccnc12 (centres undefined), the growth is reported as 51%. O=C(/C=C/C(Cl)(Cl)Cl)Nc1ccc(Cl)cc1 was tested, and the growth was 81.5%. Work on N#CC(=C1SCS1)[N+](=O)[O-] yielded a growth of 43.9%. For Cc1cc(N/N=C/c2ccccn2)nc2ccccc12, the growth was 14%. In the case of CCCCCCN(CCCCCC)CCCNc1nccc2ccccc12, the growth is reported as 12%. COC(=O)[C@]1(C)CCC[C@]2(C)c3ccc(C(C)C)cc3C(=O)[C@@H](Br)[C@@H]12 was tested, and the growth was 90.3%. CCOC(=O)NC(/C=C/c1ccccc1)NC(=O)OCC gave a growth of 102%. NCC(=O)NC(CC(=O)O)C(=O)O (centres undefined) (H-Gly-[ξD]-OH) gave a growth of 108%. Nc1nc2ncc(CNc3ccc(C(=O)NC(CCC(=O)NC(CCC(=O)NC(CCC(=O)NC(CCC(=O)NC(CCC(=O)O)C(=O)O)C(=O)O)C(=O)O)C(=O)O)C(=O)O)cc3)nc2c(=O)[nH]1 (centres undefined) showed a growth of 101%. O=C(Cc1nc2cc(Cl)c(Cl)cc2nc1CC(=O)c1ccccc1)c1ccccc1 showed a growth of 77.3%. Cn1c(-c2ccccc2)c(/C=C/C2=[N+](C)c3ccccc3C2(C)C)c2ccccc21 was tested, and the growth was 7.45% (active). For NC(=Nc1nc(-c2ccccn2)cc2ccccc12)c1ccccn1, the growth was -90.1% (active). With CC(C)(C)c1ccc(O)c(-c2ccccc2)c1 the growth was 105%. In the case of CCOC(=O)C1=NN(c2ccccc2)C(=O)/C1=C\N1C(=O)/C(=C/c2cccc(O)c2)SC1=S, the growth is reported as 87.8%. CCN(CC)CCNc1ccc([N+](=O)[O-])c2sc3ccccc3c(=O)c12 was tested, and the growth was 34.6%. Work on NCCCN(CCCN)CCCNCc1c2ccccc2c(CNCCCN(CCCN)CCCN)c2ccccc12 yielded a growth of 92.2%. In the case of CCOC(=O)/C(=C\c1ccc2ccccc2c1)P(=O)(OCC)OCC, the growth is reported as 41.1%. Cc1cc2nc(CC(=O)c3ccncc3)c(=O)[nH]c2cc1C showed a growth of 94.2%. Molecule Oc1c(Cl)cc(Cl)cc1C=NCC1CCC(CN=Cc2cc(Cl)cc(Cl)c2O)CC1 (centres undefined) has a growth of 102%. In the case of CN1CCC(CN2c3ccccc3Sc3ccccc32)C1 (centres undefined), the growth is reported as 88.9%. With CC1(C)OC2C(COC(c3ccccc3)(c3ccccc3)c3ccccc3)OC(c3c[nH]c4c(N)ncnc34)C2O1 (centres undefined) the growth was 62.9%. O=[N+]([O-])c1ccc(Oc2ccccc2Cl)c([N+](=O)[O-])c1 was tested, and the growth was 73.9%. In the case of Cc1cc(Br)c2nsnc2c1[N+](=O)[O-], the growth is reported as -6.95% (active). With Cc1cccc2c(N)c3ccccc3nc12 the growth was -39.6% (active). O=C(/C(Cl)=N/O)c1ccc(-c2ccccc2)cc1 gave a growth of 93.4%.

What follows are molecules tested on NCI-H226 lung in the same assay as above. Conditions: 10 µM unless noted.
In the case of CCC(C)C1NC(=O)C(NC(=O)c2c3nc4c(C(=O)NC5C(=O)NC(C(C)CC)C(=O)N6CCCC6C(=O)N(C)CC(=O)N(C)C(C(C)C)C(=O)OC5C)ccc(C)c4oc-3c(C)c(=O)c2N)C(C)OC(=O)C(C(C)C)N(C)C(=O)CN(C)C(=O)C2CCCN2C1=O (centres undefined) (I: TIP[Sar][NMeV] / II: TIP[Sar][NMeV]; ester I:1-I:C, II:1-II:C; linker I:N-II:N via Actinocin(1to9); configuration not given here), the growth is reported as -16% (active). In the case of O=C(c1ccccc1)N(CCCl)C(=O)N(CCCl)C(=O)c1ccccc1, the growth is reported as 93.7%. With OC(CSc1ccccc1)CN1CCN(c2ccc(Cl)cc2)CC1 (centres undefined) the growth was 91.7%. CCCOS(=O)(=O)c1ccccc1 gave a growth of 103%. With O=C(c1ccccc1)C(Br)[N+](=O)[O-] (centres undefined) the growth was 101%. With CCCCCCCCC(=O)OCCCC(CCC(CCC1CCCO1)OC(=O)CCCCCCCC)OC(=O)CCCCCCCC (centres undefined) the growth was 104%. Work on O=C(CCl)N(c1ccccc1)c1ccccc1 yielded a growth of 102%. NC(=S)N/N=C/c1ncccc1O showed a growth of 39%. COc1c(C)c2c(c(O)c1C/C=C(\C)CCC(=O)O)C(=O)OC2 showed a growth of 58.8%. Work on CC1=CC(=O)C=CC1(C)C(Cl)(Cl)Cl (centres undefined) yielded a growth of 95.2%. O=C1c2ccccc2C(=O)c2c(O)c(Cl)cc(O)c21 was tested, and the growth was 104%. Cc1oc2c(C)c3oc(=O)cc(C)c3cc2c1CCl gave a growth of 75.5%. Oc1c(C(Nc2ccccc2)c2ccccc2)ccc2cccnc12 (centres undefined) gave a growth of 33.2%. In the case of O=C(/C=C/C(Cl)(Cl)Cl)Nc1ccc(Cl)cc1, the growth is reported as 106%. N#CC(=C1SCS1)[N+](=O)[O-] showed a growth of 75.3%. For Cc1cc(N/N=C/c2ccccn2)nc2ccccc12, the growth was -1.94% (active). In the case of CCCCCCN(CCCCCC)CCCNc1nccc2ccccc12, the growth is reported as 42.9%. COC(=O)[C@]1(C)CCC[C@]2(C)c3ccc(C(C)C)cc3C(=O)[C@@H](Br)[C@@H]12 was tested, and the growth was 81.7%. For CCOC(=O)NC(/C=C/c1ccccc1)NC(=O)OCC, the growth was 102%. NCC(=O)NC(CC(=O)O)C(=O)O (centres undefined) (H-Gly-[ξD]-OH) showed a growth of 100%. Nc1nc2ncc(CNc3ccc(C(=O)NC(CCC(=O)NC(CCC(=O)NC(CCC(=O)NC(CCC(=O)NC(CCC(=O)O)C(=O)O)C(=O)O)C(=O)O)C(=O)O)C(=O)O)cc3)nc2c(=O)[nH]1 (centres undefined) gave a growth of 113%. Molecule O=C(Cc1nc2cc(Cl)c(Cl)cc2nc1CC(=O)c1ccccc1)c1ccccc1 has a growth of 70.4%. With Cn1c(-c2ccccc2)c(/C=C/C2=[N+](C)c3ccccc3C2(C)C)c2ccccc21 the growth was 13.5%. Work on NC(=Nc1nc(-c2ccccn2)cc2ccccc12)c1ccccn1 yielded a growth of 21.4%. CC(C)(C)c1ccc(O)c(-c2ccccc2)c1 showed a growth of 122%. CCOC(=O)C1=NN(c2ccccc2)C(=O)/C1=C\N1C(=O)/C(=C/c2cccc(O)c2)SC1=S showed a growth of 103%. CCN(CC)CCNc1ccc([N+](=O)[O-])c2sc3ccccc3c(=O)c12 showed a growth of 18.4%. In the case of NCCCN(CCCN)CCCNCc1c2ccccc2c(CNCCCN(CCCN)CCCN)c2ccccc12, the growth is reported as 87.2%. With CCOC(=O)/C(=C\c1ccc2ccccc2c1)P(=O)(OCC)OCC the growth was 55.7%. For Cc1cc2nc(CC(=O)c3ccncc3)c(=O)[nH]c2cc1C, the growth was 87.4%. Oc1c(Cl)cc(Cl)cc1C=NCC1CCC(CN=Cc2cc(Cl)cc(Cl)c2O)CC1 (centres undefined) gave a growth of 97%. For CN1CCC(CN2c3ccccc3Sc3ccccc32)C1 (centres undefined), the growth was 111%. CC1(C)OC2C(COC(c3ccccc3)(c3ccccc3)c3ccccc3)OC(c3c[nH]c4c(N)ncnc34)C2O1 (centres undefined) gave a growth of 72.9%. O=[N+]([O-])c1ccc(Oc2ccccc2Cl)c([N+](=O)[O-])c1 gave a growth of 83.8%. In the case of Cc1cc(Br)c2nsnc2c1[N+](=O)[O-], the growth is reported as 44.4%. With Cc1cccc2c(N)c3ccccc3nc12 the growth was -9.22% (active). O=C(/C(Cl)=N/O)c1ccc(-c2ccccc2)cc1 showed a growth of 88.7%.
